CHO-K1 Ca ag: counter-screen for M1 agonists: effect in parental CHO-K1 cells. Fluo-8 calcium fluorescence; scaled to maximal ATP response, vehicle zero. activation, % at 3 µM. hit rate 0.48% among 360,000. AID 602248; in the data active = activation above about 15%;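 also: untransfected CHO-K1 host cells lacking M1 receptor as counterscreen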
CHO-K1 Ca antag: counter-screen for M1 antagonists: effect in parental CHO-K1 cells | AID 602250 | ATP-induced calcium, Fluo-8 fluorescence | inhibition, % at 3 µM | hit rate 0.6% among 360,000;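 active = inhibition above a per-plate cutoff, the plate's mean sample inhibition plus 3 SD, cut at about 24% in these data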
CHRM1 agonist: agonists of human M1 muscarinic receptor; P11229; CHO-K1 hM1, Fluo-8 calcium fluorescence, agonist mode; 0% DMSO, 100% acetylcholine EC100; activation, % at 3 µM; hit rate 0.33% among 360,000;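 active = activation above the run's mean compound activation plus 3 SD, cut at about 16% in these data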;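 also: peak over basal fluorescence ratio within a 140 s kinetic read after compound addition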
Target sequence (P11229 whole entry, looked up): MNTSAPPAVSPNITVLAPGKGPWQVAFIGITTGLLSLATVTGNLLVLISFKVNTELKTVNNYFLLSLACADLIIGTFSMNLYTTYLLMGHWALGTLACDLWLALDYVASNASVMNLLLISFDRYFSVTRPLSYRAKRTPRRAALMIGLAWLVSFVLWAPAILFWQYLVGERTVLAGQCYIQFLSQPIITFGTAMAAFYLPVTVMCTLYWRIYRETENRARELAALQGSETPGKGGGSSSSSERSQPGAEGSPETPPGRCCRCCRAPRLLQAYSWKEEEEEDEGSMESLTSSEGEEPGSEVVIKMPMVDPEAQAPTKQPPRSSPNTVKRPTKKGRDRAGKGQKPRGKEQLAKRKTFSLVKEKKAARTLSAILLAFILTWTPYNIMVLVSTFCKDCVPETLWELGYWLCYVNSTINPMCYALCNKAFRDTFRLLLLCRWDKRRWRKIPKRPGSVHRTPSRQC
CHO-K1 Ca PAM: counter-screen for M1 PAMs: effect in parental CHO-K1 cells. activation, % at 3 µM. AID 602247. ATP EC20, Fluo-8 calcium fluorescence; 0% at ATP EC20, 100% at ATP max. hit rate 0.02% among 360,000;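 active = activation above the run cutoff, the mean activation of all test compounds plus 3 SD, cut at about 40% in these data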;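 also: peak over basal fluorescence ratio in a 140 s read after ATP addition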
CHRM1 PAM: positive allosteric modulators of human M1 muscarinic receptor; activation, % at 3 µM; CHO-K1 hM1, Fluo-8 calcium fluorescence, ACh EC20; 0% = ACh EC20, 100% = maximal ACh; AID 588819; hit rate 0.088% among 360,000; in the data active = activation above about 19%, passing the limit was not always enough
CHRM1 antagonist: antagonists of human M1 muscarinic receptor | inhibition, % at 3 µM | P11229 | CHO-K1 hM1, Fluo-8 calcium fluorescence, ACh EC80 antagonist | hit rate 1.3% among 360,000;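 active = percent inhibition above its own plate's cutoff, namely the mean of that plate's compound wells plus 3 SD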;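 also: peak over basal fluorescence ratio during 140 s after agonist addition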
A number is an active result; - = inactive. Most compounds without a hit are left out; they make up all but 2.4% or so of the library.

SMILES | CHO-K1 Ca ag | CHO-K1 Ca antag | CHRM1 agonist | CHO-K1 Ca PAM | CHRM1 PAM | CHRM1 antagonist
c1ccc(COc2ccc(OCCCCN3CCCCC3)cc2)cc1 | - | - | - | - | - | 35
CCCCn1c(N)c(N(CCOC)C(=O)CCCn2c(=O)oc3ccccc32)c(=O)[nH]c1=O | - | - | - | - | - | -
O=S(=O)(c1cccs1)N1CCN(CC(O)COc2cc(Cl)ccc2Cl)CC1 (stereo not given) | - | - | - | - | - | 23
COc1ccc(S(=O)(=O)c2nnn(-c3cccc(Cl)c3)c2N)cc1 | - | 25.1 | - | - | - | -
O=C(Nc1ccc(Cl)cc1)Nc1ccccc1NS(=O)(=O)c1cccs1 | 16 | 34 | - | - | - | 34
CCCn1ncc(/C=N/O)c1C | - | - | - | - | - | -
CC1(C)Cc2c(C#N)c(N3CCCC3)nc(-c3ccco3)c2CO1 | - | - | - | - | - | -
CCOC(=O)c1oc2c(C)c(O)ccc2c(=O)c1-c1nncn1-c1ccccc1 | - | 31 | - | - | - | -
CC(=O)c1c(N2CCCC2)nc(=S)n(-c2ccccc2)c1C | - | - | - | - | - | 74.8
COc1cccc(-c2c(NC(=O)c3ccco3)n(-c3ccc(C)cc3)nc(C)c2=O)c1 | - | 32.4 | - | - | - | -
COc1cc(/C=C2\SC(=S)N(Nc3ncc(C(F)(F)F)cc3Cl)C2=O)ccc1O | - | - | - | - | - | 29.6
CC(C)C(O)(C#CCN1CCCCC1)c1ccccc1 (stereo not given) | - | - | - | - | - | 99
COc1cc2ccccc2cc1C(=O)N1CCCCC1 | - | - | - | - | - | -
O=C(c1cc2ccccc2o1)N1CCCCCC1 | - | - | - | - | - | -
Cc1[nH]nc2c1C(=O)CC(C)(C)C2 | - | - | - | - | 21.0 | -
O=C(CSc1nnc(-c2cccs2)n1-c1ccccc1)N1CCOCC1 | - | 35.4 | - | - | - | -
C=CCn1c(N2CCCC2)nc2c1c(=O)[nH]c(=O)n2C | - | - | - | - | - | -
O=C(CN1CCN(Cc2ccc(Cl)cc2)CC1)N/N=C/c1ccccc1F | - | - | - | - | - | -
Cc1ccccc1C(=O)NC1CC2CCCC(C1)N2C(=O)Nc1ccccc1 (stereo not given) | - | - | - | - | - | -
CN1CCN(C2Cc3ccccc3Sc3ccc(Cl)cc32)CC1 (stereo not given) | - | - | - | - | - | -
CN1/C(=C/c2cccc[n+]2CCO)Sc2ccccc21 | - | - | - | - | - | -
NC(=O)c1nsc(C(=O)N(c2cccc(F)c2)C(C(=O)NCC2CCCO2)c2cccs2)c1N (stereo not given) | 16 | - | - | - | - | -
COC(=O)c1ccc(OCCCCN(C)Cc2ccccc2)cc1 | - | - | - | - | - | 31.3
Cc1cc(OCC(=O)N2CCC(O)CC2)c2c(C)cc(=O)oc2c1 | - | - | - | - | - | -
CCNCCC(=O)N1c2ccccc2Sc2ccc(C(F)(F)F)cc21 | - | - | - | - | - | 100
SMILES | CHO-K1 Ca ag | CHO-K1 Ca antag | CHRM1 agonist | CHO-K1 Ca PAM | CHRM1 PAM | CHRM1 antagonist
CCNC(=O)c1cc(Br)ccc1Cl | - | 24.0 | - | - | - | -
Nc1nc(CN2CCN(c3ccccc3F)CC2)nc(Nc2ccccc2)n1 | - | 31 | - | - | - | -
O=C(COC(=O)C1C2CC3OC(=O)C1C3C2)Nc1cccc(Cl)c1 (stereo not given) | - | - | - | - | - | -
CCOc1cccc(-c2c(C(=O)N/N=C/c3ccsc3)nnn2-c2nonc2N)c1 | - | - | 19 | - | - | -
COc1ccc(-n2c(C)cc(C(=O)COC(=O)c3ccc(O)cc3O)c2C)cc1 | - | - | - | - | - | -
COc1ccc(N(C)S(=O)(=O)c2cccc(C(=O)N(C)Cc3ccc(C)o3)c2)cc1 | - | - | - | - | - | -
O=C(CCN1C(=O)c2ccccc2S1(=O)=O)NCc1ccc(F)cc1 | - | - | - | - | - | -
COc1ccc(CC(=O)Oc2ccc(C(C)(C)C)cc2)cc1S(=O)(=O)N1CCOCC1 | - | - | - | - | - | -
O=C(CCNC(=O)C1CCN(S(=O)(=O)c2ccc(F)cc2)CC1)NCc1ccccn1 | - | - | - | - | - | -
O=C(N/N=C/c1ccco1)c1cc([N+](=O)[O-])cc([N+](=O)[O-])c1 | - | - | - | - | - | -
CCOC1=C2CN(S(=O)(=O)c3ccc(C)cc3)[C@@H](c3cccs3)C[C@H]2[C@H]2C(=O)N(c3ccccc3)C(=O)[C@H]2C1 | - | 27 | - | - | - | -
CN1CCN(NC(=O)c2cc(S(=O)(=O)N3CCOCC3)c(Cl)cc2Cl)CC1 | - | - | - | - | - | -
Cc1ccc(C(=O)N/C(=C\c2cccs2)C(=O)N2CCOCC2)cc1C | - | - | - | - | - | -
CCOC(=O)N1CCN(C(=O)c2c[nH]c3ccc(S(=O)(=O)N(C)c4ccccc4C)cc3c2=O)CC1 | - | 58.1 | - | - | - | -
c1ccc(-c2ccccc2OCCCCN2CCCCCC2)cc1 | - | - | - | - | - | 35
Cc1cc(C(=O)NNC(=S)NC2CCCCC2)cs1 | - | - | - | - | - | -
Cc1c(C(=O)NCc2ccccc2)oc2ccc(S(=O)(=O)N3CCC4(CC3)OCCO4)cc12 | - | - | - | - | - | -
Nc1cc(=O)[nH]c(=S)n1-c1ccccc1 | - | 32 | - | - | - | -
OC1(C#CCN2CCCC2)c2ccccc2-c2ccccc21 | - | - | - | - | - | 85.4
Cc1cccc(N(CC(=O)N2CCN(C)CC2)S(=O)(=O)c2ccccc2)c1 | - | - | - | - | - | -
CC(=O)N1CCN(CC(C)(C)NS(=O)(=O)c2ccccc2)CC1 | - | - | - | - | - | -
CNC(=O)NNC(=O)c1nc(-c2ccccc2)c(C)o1 | - | - | - | - | - | -
Cc1ccc(C)n1CCN1CCN(CC(=O)Nc2ccc(S(N)(=O)=O)cc2)CC1 | - | 29 | - | - | - | -
CC1CN(C(=O)CCc2cc(C(C)(C)C)c(O)c(C(C)(C)C)c2)CC(C)O1 (stereo not given) | - | 27.1 | - | - | - | -
Fc1ccc2[nH]c3c(NCc4ccccc4)ncnc3c2c1 | 19.1 | 33.7 | - | - | - | -
CC(C)Cn1c(-c2ccc(Br)cc2)c[nH]c1=S | 15.3 | - | - | - | - | -
C=CCc1ccc(OCCCCOc2ccc(C(=O)O)cc2)c(OC)c1 | - | - | - | - | - | -

Screening results from PubChem BioAssay.
